# Data: PubChem BioAssay AID651784 (National Center for Advancing Translational Sciences (NCATS), 2012)
# Results filed as inconclusive are left out. The source made the active and inactive calls. Calls follow the shape of the dose curve; as a rule, active = well fitted inhibition curve with a large enough effect; inconclusive = small, poorly fitted or top-dose-only effect; inactive = no such curve, though single readings can be large or run the other way.
# Test: Acumen qHTS Assay for Inhibitors of the mTORC1 Signaling Pathway in MEF (Tsc2-/-, p53-/-) Cells: Hit Validation; also: nearly all actives have a fitted effect of over 65% in size
# Settings: Acumen imaging; activity change, negative = inhibition: at 37.3 µM (top of the series)
# Text: The mammalian target of rapamycin (mTOR) is an intracellular serine/threonine kinase Aberrant regulation of mTOR signaling plays a causative role in a number of human diseases, including cancer, benign tumors such as lymphangioleiomyomatosis (LAM) and Tuberous Sclerosis Complex (TSC), and metabolic diseases such as diabetes and obesity. This project aims to identify inhibitors of ribosomal protein S6 (rpS6) phosphorylation. The phosphorylation of rpS6 is a key event downstream of mTOR activation. The assay uses a phospho-specific antibody of phospho-rpS6 to detect inhibitors of mTOR activation. Mutations in the Tsc1 and Tsc2 genes are the underlying genetic lesions responsible for TSC, causing constitutive activation of the mTORC1 pathway and leading to profound effects on cell metabolism. Aberrant metabolism in cancer has recently received significant attention as a target to develop therapeutic agents in the treatment of cancer.1 As Tsc2-/- cells have lost the ability to respond to energy and growth factor deprivation, these cells are unable to properly down regulate cellular biosynthetic processes in response to metabolic stress, and are thus extremely sensitive to glucose deprivation-induced death.2 A central goal of this project is to explore the unique cell survival and metabolic properties of cells with Tsc1 or Tsc2 by screening for compounds that selectively target the Tsc2-/- MEFs by screening both Tsc2-/- and WT MEF cell lines. We hope to better understand these aspects of TSC physiology in order to exploit them for therapeutic benefit.
# NIH Molecular Libraries Probe Production Centers Network [MLPCN]
# NIH Chemical Genomics Center [NCGC]
# Assay Submitter (PI): Blenis, John; Harvard University
# For quantitative high throughput analysis of mTORC1 signaling, we developed a cell-based assay for immuno-fluorescence based detection of rpS6 phosphorylation on the Acumen Explorer that will be used a platform for the primary small molecule screen. Mouse embryonic fibroblasts (MEFs) are cultured in 1536-well plates using DMEM + 10% FBS. Twenty-four hrs after plating, test compounds (solubilized in DMSO) are delivered and incubated with the cells for 24 hrs at 37 degree Celsius. Following the incubation, media with compound is aspirated and the cells are fixed in 4% paraformaldehyde (PFA) containing PBS + 0.2% TX-100. Next, PFA is aspirated, cells are washed two times with PBS plus 0.2% TX-100 and the cells are blocked for 1 hr at room temperature (blocking buffer: LiCOR Blocking Buffer plus 0.2% TX-100). This is followed by aspiration and staining with Alexa-488 conjugated-phospho-rpS6 Ser235/236 antibody for 2 hours at room temperature (Cell Signaling Technology # 4803, 1:50 dilution in blocking buffer). Cells are washed two times with PBS plus 0.2% TX-100, and stained with 10 uM propidium iodide (PI) for 20-25 minutes for cell number measurement (1:500 dilution of Hoescht staining is also added for IN Cell imaging). The plates are scanned on the Acumen Explorer laser scanning instrument (TTP Labtech) using the 488nm laser for simultaneous excitation of the Alexa-488 and PI. […] Fluorescence emission from the PI stain is selected using a 575-640 nm band pass filter. The normalized phospho-S6 staining is calculated as the ratio of the integrated Alexa 488 intensity divided by the integrated PI intensity for the single concentration rapamycin control (7.5 nM) and DMSO columns. […] Inhibition of the pathway is defined based on the normalized phospho-S6 intensity in rapamycin treated cells. Active cells are defined as those with a normalized phospho-S6 staining above this threshold, and each treatment is reported as the % positive cells in the well, where thresholds are defined by selecting wells with the highest and lowest signal and differentiating between the % non-active and % active populations. In addition to the pathway specific phospho-S6 endpoint, the number of PI stained cells from the Acumen is recorded as a measure of cell viability. […]
# Potency is read from the fitted curve at half-maximal effect.
Compound,"activity change, negative = inhibition [%]",Potency
COc1ccc(-c2nc(C)c(CCNC(=O)c3ccccc3Br)s2)cc1OC,-7.02,–
Cc1ccc(-c2nnc(Nc3cccc(Cl)c3)c3ccccc23)cc1S(=O)(=O)N1CCN(C)CC1,-42.6,–
CCc1ccc(NC(=O)Cn2nc(C(F)(F)F)c3c2CCCC3)cc1,-28,–
CCNc1nc2c(c(=O)[nH]c(=O)n2C)n1CC(O)COc1ccc(Cl)cc1Cl (stereo not given),–,0.147 µM (active)
COc1ccc2c(c1)CCc1c(C(=O)Nc3c(C)nn(Cc4ccc(Cl)cc4)c3C)noc1-2,-75.9,–
Cc1ccc([C@H]2Nc3ccc(S(=O)(=O)Nc4cccc(Cl)c4C)cc3[C@H]3C=CC[C@H]32)cc1,8.84,–
CCN(CC)CCNC(=O)c1ccc(Cn2c(=O)c3cccn3c3cccnc32)cc1,-24.3,–
COc1cc(NC(=O)CSc2ccc(-c3ccccn3)nn2)cc(OC)c1,-6.23,–
CCOc1ccc(-c2nc(SCC(=O)c3ccccc3)n[nH]2)cc1,-131,–
O=C(NCc1ccccc1)c1nc(S(=O)(=O)Cc2ccccc2)ncc1Cl,–,5.85 µM (active)
CCOC(=O)C(Cc1c[nH]c2ccccc12)NC(=O)COc1ccc(Cl)cc1 (stereo not given),-4.4,–
CCOC(=O)N1CCN(Cc2nc3cc(NC(=O)CC(C)C)ccc3n2C(C)C)CC1,–,2.61 µM (active)
CCN(CC)CCn1c(=N)n(CCOc2ccccc2Cl)c2ccccc21,-149,–
Cc1cc(C)c(-c2n[nH]c3c2C(c2ccccc2F)N(Cc2ccco2)C3=O)c(O)c1 (stereo not given),2.41,–
CCCCS(=O)(=O)c1oc(-c2cccs2)nc1S(=O)(=O)c1ccccc1,–,2.07 µM (active)
CCCOCc1cc(CN2CCN(c3ccccc3OC)CC2)c(O)c2ncccc12,-93.6,–
Cc1cccc(Nc2nnc(-c3ccc(C)c(S(=O)(=O)N4CCN(C)CC4)c3)c3ccccc23)c1,-6.53,–
CCCS(=O)(=O)c1ncc(Cl)c(C(=O)Nc2c(C(=O)Nc3ccccc3)oc3ccccc23)n1,–,0.585 µM (active)
COc1ccc(-c2cc(C(F)(F)F)nc(S(C)(=O)=O)n2)cc1,-88.8,–
CCCCCn1c(=N)n(CC(O)COc2cccc(C)c2)c2ccccc21 (stereo not given),–,5.85 µM (active)

Compound,"activity change, negative = inhibition [%]",Potency
CCc1ccc(S(=O)(=O)N(C(=O)c2ccncc2)c2ccc3oc(C)c(C(=O)OC)c3c2)cc1,–,11.7 µM (active)
O=C(NCC1CCN(Cc2cccc(Cl)c2)CC1)Nc1ccc(F)c(Cl)c1,–,9.27 µM (active)
Cc1ccc(C(=O)CC2(O)C(=O)N(Cc3ccccc3)c3ccccc32)c(C)c1 (stereo not given),-24,–
CCN1CCOC(=O)C1CC(=O)Nc1cc(C)ccc1OC (stereo not given),–,10.4 µM (active)
C#CCN1C(=O)C(O)(CC(=O)c2ccc(OC)c(OC)c2)c2cc(Br)ccc21 (stereo not given),-24.1,–
CN(c1ccccc1)S(=O)(=O)c1ccc(NC(=O)c2nc(S(C)(=O)=O)ncc2Cl)cc1,–,1.47 µM (active)
CCCC(=O)OC1=CN(Cc2ccccc2)S(=O)(=O)c2ccccc21,-27.1,–
O=C(NC1CCCCC1)/C(=C/c1ccc(Cl)cc1)NC(=O)c1ccccc1,-5.63,–
COCCCNC(=O)c1ccc(CSc2nc3cccnc3n2Cc2ccc(OC)cc2)cc1,2.82,–
Cc1ccccc1Oc1nc2ccccn2c(=O)c1/C=C(\C#N)c1nc2ccccc2[nH]1,2.47,–
Cc1ccc(CN2C(=O)C(=O)c3cc(Br)cc(C)c32)cc1,–,9.27 µM (active)
Nc1nc(Nc2ccccc2F)sc1C(=O)c1ccc(Cl)cc1,-5.15,–
CC[C@H](CO)Nc1nc(NCc2ccccc2)c2ncn(C(C)C)c2n1,-22.4,–
CCCC1=Nc2cc(C(=O)NCc3ccccc3)ccc2Sc2ccccc21,–,4.14 µM (active)
CCC(C)NC(=O)c1sc2nc(C)c(C(=O)Nc3ccc(C)cc3C)c(-c3ccc(Cl)cc3)c2c1N (stereo not given),-10.2,–
COc1ccc(Oc2nc3c(C)cccn3c(=O)c2/C=C(\C#N)c2nc3ccccc3[nH]2)cc1,11.5,–
CCSc1ccccc1C(=O)Nc1ccc(-c2nc3ccccc3s2)c(O)c1,–,13.1 µM (active)
Oc1ccccc1Nc1nc(-c2ccccc2)c2cc(Cl)ccc2n1,-6.7,–
Cc1ccccc1S(=O)Cc1ccc(C(=O)N2CCN(c3cccc(C)c3C)CC2)o1 (stereo not given),–,6.56 µM (active)
O=c1c(-c2cc(-c3ccc(F)cc3)nc3c2COc2ccc(Cl)cc2-3)coc2ccc(F)cc12,7.23,–
